# According to PubChem BioAssay (EPA / NIEHS):
# The source made the active and inactive calls. How the source made its calls: active means hit-call score of the fitted dose curve at least 0.9, where 1 is the maximum; inactive means score below 0.9.
# Test: BSK_3C_VCAM1: BioMAP Diversity Plus: 3C Assay for Vascular cell adhesion molecule 1 (VCAM1) Biomarker Activity (AID 2282999)
# Conditions: BioMAP 3C HUVEC, VCAM1 ELISA, cytokine-stimulated; actives raise or lower the signal
# Description: BSK_3C is a cell-based, multiplexed-readout assay that uses umbilical vein endothelium, a human vascular primary cell, with measurements taken at 24 hours after chemical dosing in a 96-well plate.BSK_3C_VCAM1 is an assay component measured in the BSK_3C assay. It measures VCAM-1 antibody related to regulation of gene expression using ELISA technology.Data from the assay component BSK_3C_VCAM1 was analyzed into 1 assay endpoint. This assay endpoint, BSK_3C_VCAM1, was analyzed with bidirectional fitting relative to DMSO as the negative control and baseline of activity. Using a type of binding reporter, gain or loss-of-signal activity can be used to understand changes in the signaling as they relate to the gene VCAM1. Furthermore, this assay endpoint can be referred to as a primary readout, because this assay has produced multiple assay endpoints where this one serves a signaling function. To generalize the intended target to other relatable targets, this assay endpoint is annotated to the cell adhesion molecules intended target family, where the subfamily is Immunoglobulin CAM.
# The levels of cell surface (or secreted, indicated by the prefix "s") biomarker endpoints were measured by ELISA. Overt cytotoxicity to cells in confluent adherent cultures (all systems other than the BT system) was assessed by measuring total protein levels using sulforhodamine B (SRB) staining in parallel cultures at the time of biomarker measurements, indicated as SRB endpoints. For proliferation assays for adherent cell types, individual cell types are cultured at sub-confluence and relative cell numbers quantified by SRB staining at time points optimized for each system (48 h: 3C and CASM3C systems; 72 h: BT and HDF3CGF systems; 96 h: SAg system). SRB was performed by staining cells with 0.1% SRB after fixation with 10% TCA and reading wells at 560 nm.Viability and proliferation of PBMC (T cells) was quantified by Alamar Blue reduction for the SAg and BT systems. For PBMC viability (referred to as PBMC Cytotoxicity within the assay endpoint names), cells were plated (75,000/well in a 96-well plate) and then chemical samples added for 1 h before addition of activators, SEB and TSST-1 (20 ng/mL final concentration each). Cells were incubated for 90 h. Then, Alamar Blue (20 uL/well) (Invitrogen, Cat DAL1100) was added for 6 h, and the plates were read with a fluorescence microplate reader at 546/580 nm (excitation/emission). For PBMC proliferation, cells were plated and activated as above but incubated for only 16 h prior to addition of Alamar Blue. Plates were read after 6 h.
Structure (SMILES),outcome,AC50
CCn1nc(Cc2ccccc2)cc1C1CCN(C[C@H]2C[C@H](N(C)[C@@H](C(=O)O)C(C)C)C[C@@H]2c2cccc(F)c2)CC1,inactive,
O=c1n(CC2CO2)c(=O)n(CC2CO2)c(=O)n1CC1CO1 (stereo not given),,26.3 µM (active)
O=c1[nH]c2ccc(S(=O)CCN3CCC(Cc4ccc(F)cc4)CC3)cc2o1 (stereo not given),inactive,
Cc1ccc(S(=O)(=O)O)cc1C,inactive,
O=C1CCCCCN1,inactive,
COCCOc1cc2cc(C(=O)NC3CCN(C(C)C)CC3)n(CC(=O)Nc3ccc(Cl)cn3)c2cn1,inactive,
O=C(O)CC(O)C(=O)O (stereo not given),inactive,
O=C1OC(=O)C2C3C=CC(C3)C12 (stereo not given),inactive,
Cc1ccc(C)c(O)c1,inactive,
O=P(OC(CCl)CCl)(OC(CCl)CCl)OC(CCl)CCl,inactive,
CCCCC(CC)COC(=O)c1ccc(C(=O)OCC(CC)CCCC)cc1 (stereo not given),inactive,
CCOCCOCCOCCO,inactive,
COC(=O)c1ccccc1O,inactive,
C1N2CN3CN1CN(C2)C3,inactive,
CNS(=O)(=O)c1cc(C(=O)N2CCC(CCN3C4CCC3CC(n3c(C)nc5ccccc53)C4)(c3cccc(F)c3)CC2)c(Cl)cc1F (stereo not given),,13.5 µM (active)
COC(=O)CC(=O)OC,inactive,
COc1cccc(-c2ccc(/C=C\CN3CCCCCC3)cc2Cl)c1,,33.1 µM (active)
COC(=O)c1c(Cl)c(Cl)c(C(=O)OC)c(Cl)c1Cl,inactive,
CCOC(=O)CC(CC(=O)OCC)(OC(C)=O)C(=O)OCC,inactive,
COc1ccc(-n2nc(C(F)F)cc2-c2ccc(S(C)=O)cc2)cc1 (stereo not given),inactive,

Structure (SMILES),outcome,AC50
O=C(NS(=O)(=O)/C=C/c1ccccc1)c1ccc(F)cc1Cl,inactive,
CC(C)=CCCC(C)=CC=O,inactive,
O=C(O)c1cccc(N(Cc2cccnc2)c2ccc(OC(F)F)c(OC(F)F)c2)c1,inactive,
CCC(C)(C)C(=O)O[C@H]1C[C@@H](C)C=C2C=C[C@H](C)[C@H](CC[C@@H]3C[C@@H](O)CC(=O)O3)[C@H]21,,29.9 µM (active)
C[C@](N)(Cc1ccc(O)c(O)c1)C(=O)O,inactive,
CNCc1ccc(NC(=O)c2c[nH]c3c2C(=O)CCC3)cc1,inactive,
CCCN(C1CCN(C(=O)C2CCNCC2)CC1)[C@@H]1CCc2ccc(OC)cc2C1,inactive,
CCCCCCc1ccc(O)cc1O,,34.3 µM (active)
CCOC(=O)COc1ccc2c(c1)CC(NCC(O)c1cccc(Cl)c1)CC2 (stereo not given),,27.5 µM (active)
C=CCCCCCCCCC(=O)O,inactive,
CCCCCCCCO,inactive,
COc1ccc(/C=C/S(=O)(=O)NC(=O)c2ccc(C)cc2Cl)cc1,inactive,
CC(C)c1cccc(C(C)C)c1N1C(=O)c2ccc(O)cc2C1=O,,16.7 µM (active)
O=C(O)c1cccc(Oc2ccccc2)c1,inactive,
Fc1ccccc1[C@@H](F)COC1CCC(Nc2ncnc3[nH]ncc23)CC1 (stereo not given in full),inactive,
Nc1ccc(Nc2ccccc2)cc1,,4.54 µM (active)
CC(C)=CCC/C(C)=C\CO,inactive,
O=C(CCCCCCCCc1cccnc1)N1CCC(C=C(c2ccccc2)c2ccccc2)CC1,,14.3 µM (active)
CCOC(=O)c1ccc(C2CCC(NC[C@H](O)COc3ccc(O)c(NS(C)(=O)=O)c3)CC2)cc1 (stereo not given in full),,30.5 µM (active)
CC1=CC(=O)CC(C)(C)C1,inactive,
